From PubChem BioAssay (EPA / NIEHS) come the findings set out here.

The structures appear in SMILES notation. Inconclusive results are not listed. Calls of active or inactive are those of the source. The calls were made as follows: active = hit-call score of the fitted dose curve at least 0.9, where 1 is the maximum; inconclusive = response in the unintended direction; inactive = score below 0.9.

This experiment deals with Nucleoli Translocation, AR (gene 367) (UniProt P10275). Description: UPITT_HCI_U2OS_AR_TIF2_Nucleoli_Agonist: University of Pittsburgh U2OS Androgen Receptor-Transcriptional Intermediary Factor 2 (AR-TIF2) Agonism High Content Imaging Assay for Nucleoli Translocation (AID 2283998). The source says: UPITT_AR_TIF2_PPIB is a cell-based, high-content imaging assay that uses U2OS, a human osteosarcoma cell line, expressing a human androgen receptor fused to red fluorescent protein and the coactivator TIF2 fused to green fluorescent protein. UPITT_HCI_U2OS_AR_TIF2_Nucleoli_Agonist is one of four assay components measured from the UPITT_AR_TIF2_PPIB assay. It is designed to make measurements of red fluorescence localized in the nucleolar region of the cell nucleus as detected with high-content fluorescent imaging.Data from the assay component UPITT_HCI_U2OS_AR_TIF2_Nucleoli_Agonist was analyzed into 1 assay endpoint. This assay endpoint, UPITT_HCI_U2OS_AR_TIF2_Nucleoli_Agonist, was analyzed in the positive analysis fitting direction relative to DMSO as the baseline of activity. Using a type of binding reporter, measures of receptor for gain-of-signal activity can be used to understand the binding at the pathway-level as it relates to the gene AR.
Chain of Nucleoli Translocation, AR (gene 367) (P10275 whole entry, looked up, the tested form may be a part): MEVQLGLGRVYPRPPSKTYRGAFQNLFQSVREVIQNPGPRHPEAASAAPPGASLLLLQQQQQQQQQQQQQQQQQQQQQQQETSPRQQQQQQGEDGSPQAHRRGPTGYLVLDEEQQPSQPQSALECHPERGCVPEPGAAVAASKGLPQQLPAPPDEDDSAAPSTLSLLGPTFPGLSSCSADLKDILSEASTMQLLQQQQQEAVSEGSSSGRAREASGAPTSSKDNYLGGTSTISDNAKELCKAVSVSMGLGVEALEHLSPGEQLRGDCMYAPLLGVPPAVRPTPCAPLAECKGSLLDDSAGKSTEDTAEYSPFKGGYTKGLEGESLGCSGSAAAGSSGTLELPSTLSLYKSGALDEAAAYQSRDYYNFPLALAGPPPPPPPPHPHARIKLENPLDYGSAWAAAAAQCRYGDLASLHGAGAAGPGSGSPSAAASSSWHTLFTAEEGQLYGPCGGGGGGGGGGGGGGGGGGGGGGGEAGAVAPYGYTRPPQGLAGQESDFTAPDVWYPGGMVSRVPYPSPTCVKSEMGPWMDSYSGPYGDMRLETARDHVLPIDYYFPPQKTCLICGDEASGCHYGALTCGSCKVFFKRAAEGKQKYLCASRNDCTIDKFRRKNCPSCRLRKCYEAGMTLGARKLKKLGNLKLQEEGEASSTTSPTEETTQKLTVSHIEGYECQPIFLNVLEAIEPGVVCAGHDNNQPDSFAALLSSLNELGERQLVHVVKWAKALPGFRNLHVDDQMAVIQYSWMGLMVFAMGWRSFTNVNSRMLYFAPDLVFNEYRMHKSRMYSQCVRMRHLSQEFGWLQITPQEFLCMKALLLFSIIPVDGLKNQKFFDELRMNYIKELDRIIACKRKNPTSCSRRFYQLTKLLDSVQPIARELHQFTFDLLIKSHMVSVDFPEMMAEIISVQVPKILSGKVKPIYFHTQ
Daughter plates containing 2 uL of 10 mM compounds in DMSO were prepared and replicated from the 384-well Library of Pharmacologically Active Compounds (LOPAC) master plates using the Bravo outfitted with a 384-well transfer head. Aluminum adhesive plate seals were applied with an Abgene Seal-IT 100 (Rochester, NY) plate sealer, and the plates were stored at -20 C in a Matrical MatriMinistore (Spokane, WA) automated compound storage and retrieval system. For screening, LOPAC daughter plates were withdrawn from -20C storage, thawed to ambient temperature, centrifuged 1-2 min at 50 g, and the plate seals were removed before the transfer of 98 uL of serum-free tissue culture medium (SFM) into wells using the BioTek Microflo liquid handler (BioTek, Winooski, VT) to generate a 200 uM intermediate stock concentration of library compounds (2.0% DMSO). The diluted compounds were mixed by repeated aspiration and dispensation using a 384-well P30 dispensing head on the Evolution P3 (EP3) liquid handling platform (PerkinElmer, Waltham, MA) and then 5 uL of diluted compounds was transferred to the wells of assay plates. In the LOPAC screen, compounds were individually tested at a final concentration of 20 uM (0.2% DMSO). After the diluted compounds had been transferred from the daughter plates to the primary HCS assay plates, aluminum adhesive plate seals were applied and the diluted daughter plates were stored frozen at -20C. To confirm active compounds identified in the primary screen, we withdrew the LOPAC daughter plates containing the 200 uM intermediate concentration of library compounds (2.0% DMSO) from -20C storage, thawed them to ambient temperature, centrifuged them for 1-2 min at 50 g, and removed the plate seals. A work list was generated to direct the Multiprobe Janus liquid handling platform (PerkinElmer) to cherry pick 75 uL from the wells of the diluted daughter plates that were flagged active in the primary screen and to reformat these into a 384-well plate hit confirmation daughter plate. Five microliters of primary HCS active compounds was then transferred into triplicate wells of assay plates using a 384-well P30 dispensing head on the Evolution P3 (EP3) liquid handling platform (PerkinElmer). […] Daughter plates containing 2 uL of the serially diluted compounds in DMSO were prepared and replicated from the 384-well serial dilution master plates using the Bravo outfitted with a 384-well transfer head. Aluminum adhesive plate seals were applied and plates were stored at -20C. For testing in the bioassays, daughter plates were withdrawn from -20C storage, thawed to ambient temperature, centrifuged for 1-2 min at 50 g, and the plate seals were removed before the transfer of 38 uL of SFM into wells using the BioTek Microflo liquid handler (BioTek) to generate an intermediate stock concentration of library compounds ranging from 1.95 to 500 uM (5.0% DMSO). […]
For the molecule `CCCCCCCCCc1ccc(OCCO)cc1`, the result was inactive.
Turning to `CCCCCCCCCCCCCC[P+](CCCC)(CCCC)CCCC`, the call was inactive.
Turning to `CCN=c1cc2oc3cc(NCC)c(C)cc3c(-c3ccccc3C(=O)OCC)c-2cc1C`, the AC50 (as a rule, the concentration giving half of the maximal activity seen) was 12.9 µM (active).
As for `CC1CCCCC1`, the molecule was called inactive.
The same measure, in the same setting: next, `F[Si-2](F)(F)(F)(F)F`: “inactive”.
For the molecule `COCCOCCC[Si](C)(O[Si](C)(C)C)O[Si](C)(C)C`, the AC50 is 88.8 µM (active).
Take `C[C@]12CC[C@H]3C(=CCc4cc(O)ccc43)[C@@H]1CCC2=O`: the molecule was classed as inactive.
The same measure, in the same setting: next, `CCCCCCCCCCCCC[N+](C)(C)Cc1ccccc1`: “inactive”; `CCc1ccc(C)nc1`: “inactive”; `CCCCCCCC/C=C\CCCCCCCC(=O)OCC(O)CO` (configuration not stated): “inactive”.
On the same count and under the same terms, next, `Cc1cccc(C)n1`: “inactive”.
Still for that read-out and setting: to `O=C1C=CC(=O)N1c1ccccc1` belongs “inactive”.
